Screening results deposited in PubChem BioAssay by National Center for Advancing Translational Sciences (NCATS).
HTT cytoprotect = Huntington cell model cytoprotection by ATP luminescence; PC12 HTT-Q103 induced, cytoprotection, ATP luminescence, 40 h; Potency, µM (series often up to 56.4 µM), without a hit: cytoprotection (ATP increase), most hits filed as activators; 230,000 compounds, 0.14% hits; AID 1471; further: % of control where 0% means no effect; nearly all actives have a fitted effect of over 45% in size
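Quantitative HTS on tebufenozide-induced (100 nM) PC12 cells expressing HTTQ103 exon 1–GFP; compounds tested as a concentration series; survival measured via cellular ATP.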
ATXN2 expr inh = reduces ATXN2 reporter expression in HEK-293 cells | AID 1745845 | Potency, µM (series often up to 57 µM), inactives show at the highest dose activity change, negative = inhibition, hits mostly inhibitors | 360,000 compounds, 0.72% hits | HEK-293 ATXN2-luciferase reporter, luminescence, 24 h; further: on the % scale 0 is the no-effect control and ±100 the full control effect; nearly all actives have a fitted effect of over 55% in size
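ATXN2-luciferase reporter cells (luciferase flanked by upstream and downstream ATXN2 gene portions) were treated 24 h at 37 °C with compounds at up to 57 uM. SteadyGlo luminescence gave expression; GF-AFC fluorescence gave viability.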
HepG2 tox = HepG2 cytotoxicity, counter-screen for TGF-b inhibitors; HepG2 CAGA-GFP viability, ATP luminescence, 18 h; Potency, µM (highest dose often 46.1 µM), for the others: top-dose activity change, negative = cytotoxicity, usual class: cytotoxic; 410,000 compounds, 0.76% hits
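CellTiter-Glo luminescence gave cytotoxicity after 18 hours at 37 degrees C. The cells were HepG2 CAGA-GFP in 1% FBS DMEM, stimulated with 500 pg/mL TGF-beta after compound addition. %Activity was normalised to no-cell wells (complete cell-killing) and DMSO (no toxicity), and curves were fitted and classified.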
HTT aggregate = inhibitors of mutant huntingtin aggregate formation in PC12 cells. PC12 HttQ103-GFP aggregates, Acumen cytometry, 40 h. Potency, µM (top dose mostly 46.1 µM), for inactives: top-dose activity change, negative = inhibition, most hits filed as inhibitors. 220,000 compounds, 1.1% hits; further: on the % scale 0 is the no-effect control and ±100 the full control effect; nearly all actives have a fitted effect of over 60% in size
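Read-out: GFP aggregate count by laser scanning cytometer (488 nm excitation, 500-530 nm emission, 1–25 µm objects >6 SD above background). Cells: PC12, inducible HTTex1-Q103-GFP, 100 nM tebufenozide; compounds titrated.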
ATXN viability = reduces viability in counter-screen for ATXN expression inhibitors | AID 651635 | Potency, µM (doses to about 56.7 µM), most hits filed as cytotoxic | 400,000 compounds, 0.49% hits | S2 cells (HEK-293 line with an ATXN2-luciferase reporter) viability, CellTiter-Fluor protease fluorescence, 24 h; further: nearly all actives have a fitted effect of over 40% in size
TGFb inhibitor = TGF-b pathway inhibition. 410,000 compounds, 1.2% hits. HepG2 CAGA-GFP TGF-b/SMAD3 reporter, GFP fluorescence, 18 h; TGF-beta stimulated, 500 pg/mL final. AID 588855. Potency, µM (doses to about 46.1 µM), without a hit: at the highest dose activity, negative = inhibition, actives largely listed as inhibitors; further: on the % scale 0 is the no-effect control and ±100 the full control effect; nearly all actives have a fitted effect of over 65% in size
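Using HEPG2 CAGA-GFP reporter cells at 1000 cells/well, we pinned test compounds, stimulated with recombinant TGF-beta (500 pg/mL final) and measured total well GFP after 18 h.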
* hit, by the source's call; i = inactive; ? = inconclusive; · = no result shown; ! = not confirmed by another sample; [ ] = another dose, or the depositor's remark. A selection: hits, their analogues and other compounds. The true share with any hit is near 2.8%. The call rests on the fitted dose curve; in most records, active means well fitted curve in the direction sought with a large enough effect; inconclusive means small, poorly fitted or top-dose-only effect, or another doubt; inactive means no such curve, though single readings can be large; an effect the other way counts as inactive or inconclusive. Potency means the concentration at half of the fitted maximal effect.

SMILES	HTT cytoprotect	ATXN2 expr inh	HepG2 tox	HTT aggregate	ATXN viability	TGFb inhibitor
O=C(N/N=C/c1cc2c(cc1Br)OCO2)c1ccccn1	10%[10 µM]	23%	-14%	16%[9.22 µM]	i	1%
CCCCOc1ccc(-c2cc(C(=O)NNC(=S)NCC)c3ccccc3n2)cc1	-109%	?	8.9µM*	?	?	?
CC(C)c1ccc(C(=O)NCCCN2CCN(CCCNC(=O)c3ccc(C(C)C)cc3)CC2)cc1	12%[0.074 µM]	-14%	18µM*	-9%	?	14µM*
N/C(=N\OC(=O)c1ccc2ccccc2c1)c1ccccn1	-48%[10 µM]	11µM*	-41%	2%	i	-9%
COc1cc(-c2ccc(N=C=O)c(OC)c2)ccc1N=C=O	-8%	·	·	·	·	·
Cc1cc2ncc(-c3ccccc3)nc2cc1C	-91%	·	-12%	·	i	-20%
Cc1c(C(=O)N/N=C/C(C)C)[nH]c2ccc([N+](=O)[O-])cc12	0%[1.9 µM]	·	22%	7.1µM*	i	-2%
CC(=O)N[C@@H](CCC(N)=O)C(=O)O	·	5%	·	·	i	·
COc1ccc(NS(=O)(=O)c2ccc3[nH]c4c(c3c2)CCCCCC4)cc1	·	?	-103%	·	?	?
CC(C)(C)OC(=O)NCCCCC1=CC2=CC(=O)C(C)(OC(=O)CCc3ccccc3)C(=O)C2=CO1 (stereo unspecified)	-4%	·	·	·	·	·
CCN(CC)C(=O)[C@H]1CC(CC(=O)NCCC2=CCCCC2)C(=O)N2CCc3c([nH]c4ccc(OC)cc34)[C@]12C (stereo partly specified)	·	-8%	5%	·	i	?
COc1ccc2c(c1)c(CC(=O)Nc1cccc(S(N)(=O)=O)c1)c(C)n2C(=O)c1ccc(Cl)cc1	23%[10 µM]	?	-43%	-8%[9.22 µM]	?	16µM*
COC(=O)CCCCC(CCSS/C(CCO)=C(\C)N(C=O)Cc1cnc(C)nc1N)SC(C)=O (stereo unspecified)	·	3%	·	·	i	·
CN(C)CCOC(=O)[C@@H](c1ccccc1)C1(O)CCCC1	5.6µM*	·	·	1%	·	·
CC(C)(CNC(=O)c1cnn(-c2nccc(-c3ccccc3F)n2)c1C1CC1)N1CCOCC1	·	·	·	·	i	·
Cc1ccc(C)c(/C=C/C(=O)c2ccccc(=O)c2O)c1	·	18µM*	-70%	-16%	?	?
COc1ccc(C(=O)C2CCN(CC(=O)Nc3cc(C)cc(C)c3)CC2)cc1	·	-30%	-20%	·	i	-26%
CC1CCC(C(C)C)C(OC(=O)Cn2c(-c3ccc(Br)cc3)[n+](C)c3ccccc32)C1 (stereo unspecified)	-115%	?	25µM*!	?	?	13µM*
O=C(NNc1nc(=O)c2cccnc2s1)c1ccccc1O	-51%[10 µM]	-29%[11.3 µM]	-27%	7.9µM*	i	1%
COc1ccc(-c2coc3ccc(O[C@@H]4O[C@@H](COC(C)=O)[C@@H](OC(C)=O)[C@@H](OC(C)=O)[C@H]4OC(C)=O)c(OC(C)=O)c3c2=O)cc1	-20%	·	·	·	·	·
Cc1cc(C(=O)N/N=C/c2ccc3c(c2)OCO3)c(C)o1	-15%[10 µM]	4%	-20%	-5%[9.22 µM]	i	-2%
OCCNC(=S)NCCc1ccccc1	-11%[0.074 µM]	15%	2%	6%	i	7%
Cc1ccccc1C(=O)Nc1ccc(C(=O)N2CCCC(N(C)C)c3ccccc32)cc1 (stereo unspecified)	·	-20%	·	·	?	·
CCSc1n[nH]c2nc3c(c(=O)n12)C1(CCCC1)Cc1ccccc1-3	-21%	0%	-7%	-13%	·	-5%
CCCCN1C(=O)c2[nH]nc(-c3ccccc3O)c2C1c1ccc(OCc2ccccc2)c(OC)c1 (stereo unspecified)	·	·	-39%	·	·	?
SMILES	HTT cytoprotect	ATXN2 expr inh	HepG2 tox	HTT aggregate	ATXN viability	TGFb inhibitor
CC(C)(C)OC(=O)CC[C@@H](C(=O)NCCCCCCCCCCC(=O)N1CCN(C(=O)OC(C)(C)C)CC1)n1cc(CCCCCNC(=O)OC(C)(C)C)nn1	·	8%	-19%	·	i	-20%
COc1ccc(CNc2nc(Cl)nc3nc[nH]c23)cc1	·	·	1%	·	·	31%
COc1ccccc1-c1nnc(SCC(=O)NCc2c(C)c(Cl)cc(C(C)C)c2O)o1	-24%	?	-101%	13µM*	?	18µM*
Cn1c(SCc2ccccc2)nccc1=O	·	6%	2%	·	i	16%
CCC(=O)C1=C(c2ccc(Cl)cc2)N(C(=O)CC)n2c(C)nnc2S1	·	·	-29%	·	·	6.3µM*
O=C(CCc1cn(Cc2ccccc2Cl)c2ccccc12)NC1CCCCC1	·	·	-31%	·	·	?
Cc1ccc2occ(CC(=O)N(Cc3ccc(Cl)cc3)Cc3ccco3)c2c1	·	-23%	-21%	·	i	16µM*
COc1ccc2nc3ccccc3[n+]([O-])c2c1	·	19%	2%	·	·	1%
O=C(c1cc2nc(-c3ccc(F)cc3)cc(C(F)(F)F)n2n1)N1CCCCC1c1cccnc1 (stereo unspecified)	-46%	?	-14%	8.9µM*	?	?
CC(C)N(C(=O)CSc1cn(CC(=O)N2CCCCCC2)c2ccccc12)C(C)C	·	·	-24%	·	·	13µM*
COc1ccc(S(=O)(=O)NCCc2csc(-c3ccc(F)cc3)n2)cc1	·	?	-15%	·	?	?
Clc1cccc(-c2nc(-c3ccccn3)no2)c1	-124%[10 µM]	13µM*	-36%	-17%	i	?
Oc1cc(Nc2ccccc2)cc2cccnc12	·	32µM*	11µM*	·	?	32µM*
COc1ccc(Cl)cc1NC(=O)C1CCN(S(C)(=O)=O)CC1	·	-3%	8%	·	i	5%
Cc1ccc(NCc2nc3ccccc3n2CCOc2ccccc2)cc1	25%[10 µM]	19%	-29%	10%	?	18µM*!
